PubChem BioAssay (NCATS)
“And” between values parts separate entries of the source, which are not always exact repeats. Equal values may be shown once. Records with an inconclusive call do not appear. The source made the active and inactive calls. Calls come from the whole dose curve; as a rule, active = well fitted activation curve with a large enough effect; inconclusive = small, poorly fitted or top-dose-only effect; inactive = no such curve, though single readings can be large or run the other way. Where a SMILES comes first, the peptide text is derived from it. The star is where a group is joined. Cbz = O=C(OCc1ccccc1)*

Each compound was assayed against Cellular tumor antigen p53 (Homo sapiens) (UniProt P04637) (assay: Primary qHTS for small molecule compounds that upregulate eGFP-tagged delta133p53alpha (in N-terminal) cells. (AID 2060322;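 note: cells pre-induced with doxycycline then dosed without doxycycline; series mostly up to about 56 µM; 0% = DMSO vehicle and 100% = reference activator; nearly all actives have a fitted effect of over 75% in size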)). Settings: NCI-H358 eGFP-delta133p53alpha fluorescence, 24 h; activation: hits give high values.
Method in brief: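 NCI-H358 cells pre-induced 24 h with 10 ng/ml doxycycline for eGFP-delta133p53alpha, plated dox-free and exposed 24 h at 37C to titrated compounds. Fixed, Hoechst-stained; gated GFP peak intensity by laser scanning cytometry, normalized to DMSO (0%) and 57.5 uM 5-azacytidine (100%).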

Cellular tumor antigen p53 (Homo sapiens), sequence (P04637 whole entry, looked up): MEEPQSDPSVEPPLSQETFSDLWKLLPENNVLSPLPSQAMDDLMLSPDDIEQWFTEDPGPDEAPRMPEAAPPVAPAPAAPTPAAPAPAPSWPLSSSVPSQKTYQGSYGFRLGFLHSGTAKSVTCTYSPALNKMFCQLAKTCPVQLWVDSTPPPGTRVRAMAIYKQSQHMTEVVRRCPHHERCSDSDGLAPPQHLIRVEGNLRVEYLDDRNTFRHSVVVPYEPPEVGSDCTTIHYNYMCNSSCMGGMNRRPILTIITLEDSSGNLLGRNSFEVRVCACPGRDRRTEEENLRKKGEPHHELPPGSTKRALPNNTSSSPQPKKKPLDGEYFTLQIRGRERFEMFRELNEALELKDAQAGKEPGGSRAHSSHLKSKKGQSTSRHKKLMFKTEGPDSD

Row | Structure (SMILES) | activation
1 | NCCCCC(=O)O | -27.1% (inactive)
2 | CCc1ccc2c(-c3cccc(Cl)c3)nc(=O)n(CC)c2n1 | -40.5% (inactive)
3 | CNC1(C)C2CCC(C2)C1(C)C (stereo not given) | -45.5% (inactive)
4 | C[C@@]1(C2CCCC2)Cc2cc(OCC(=O)O)c(Cl)c(Cl)c2C1=O | 4.66% (inactive)
5 | C[N+](C)(C)CCCCCC[N+](C)(C)C | -20.9% (inactive) and 7.49% (inactive) and -11.5% (inactive)
6 | COc1cc2nc(N3CCN(C(=O)C4COc5ccccc5O4)CC3)nc(N)c2cc1OC (stereo not given) | 6.69% (inactive) and -16.6% (inactive) and -33.1% (inactive)
7 | NC(N)=NC(=O)Cc1c(Cl)cccc1Cl | -18.6% (inactive) and -5.21% (inactive)
8 | Nc1ncnc2c1nc(Sc1ccc(Cl)cc1)n2[C@H]1OC2COP(=O)(O)O[C@@H]2C1O (stereo not given in full) | 27.8% (inactive)
9 | Nc1ccc(-c2nc3ccc(-c4nc5ccc(N)cc5[nH]4)cc3[nH]2)cc1 | -9.36% (inactive)
10 | CC(C)CC(NP(=O)(O)O[C@@H]1O[C@@H](C)[C@H](O)[C@@H](O)[C@H]1O)C(=O)NC(Cc1c[nH]c2ccccc12)C(=O)O (stereo not given in full) | -14.9% (inactive)
11 | CCCCCCCCc1ccc(-c2ccc(C(=O)O)cc2)cc1 | -87.3% (inactive)
12 | CC(C)[C@H](NC(=O)OCc1ccccc1)C(=O)N[C@H](C=O)Cc1ccccc1 (Cbz-Val-Phe-aldehyde) | -5.34% (inactive)
13 | CC(CN(C)C)CN1c2ccccc2CCc2ccccc21 (stereo not given) | -10% (inactive) and -21.6% (inactive)
14 | O=C(O)c1cc([N+](=O)[O-])ccc1NCCCc1ccccc1 | -7.19% (inactive)
15 | Nc1ncnc2c1ncn2[C@@H]1O[C@H](COP(=O)(O)CP(=O)(O)OP(=O)(O)O)[C@@H](O)[C@H]1O | 7.87% (inactive)
16 | NCCCNCCSP(=O)(O)O | 5.02% (inactive) and 16.3% (inactive)
17 | CCCOc1ccccc1-c1nc2n[nH]nc2c(=O)[nH]1 | -19.5% (inactive)
18 | NC(CCCP(=O)(O)O)C(=O)O (stereo not given) | 34.5% (inactive)
19 | CN1CCCC1CCOC(C)(c1ccccc1)c1ccc(Cl)cc1 (stereo not given) | -26.8% (inactive)
20 | Nc1nc(Cl)nc2c1ncn2[C@@H]1O[C@H](CO)[C@@H](O)[C@H]1O | -6.39% (inactive)

Row | Structure (SMILES) | activation
21 | NC1(C(=O)O)CCCCC1 | 13.9% (inactive)
22 | CN/C(=C\[N+](=O)[O-])NCCSCc1ccc(CN(C)C)o1 | 7.34% (inactive) and -15.3% (inactive)
23 | N[C@H](CCCP(=O)(O)O)C(=O)O | -16.6% (inactive)
24 | CC(=O)O[C@H]1CC2(C)[C@@H](C[C@@H](O)[C@H]3[C@@]4(C)CC[C@@H](O)[C@@H](C)[C@@H]4CC[C@@]32C)C1=C(CCC=C(C)C)C(=O)O (stereo not given in full) | -11.4% (inactive)
25 | NCC(O)(CS(=O)(=O)O)c1ccc(Cl)cc1 (stereo not given) | -28.8% (inactive)
26 | Nc1nc(N)c2nc(-c3ccccc3)c(N)nc2n1 | -26.6% (inactive) and -1.16% (inactive)
27 | O=C(Nc1ccccc1)c1cc([N+](=O)[O-])ccc1Cl | 24.9% (inactive)
28 | CCCCNc1ccc(C(=O)OCCN(C)C)cc1 | -9.6% (inactive) and 10.7% (inactive)
29 | O=c1n(CCCN2CCN(c3cccc(Cl)c3)CC2)nc2ccccn12 | -7.53% (inactive) and 33.4% (inactive) and -0.284% (inactive)
30 | CCCCCCCC/C=C\CCCCCCCC(=O)NCCO | -9.12% (inactive)
31 | OC[C@H]1O[C@@H](n2cnc3c(NC4CCCC4)ncnc32)[C@H](O)[C@@H]1O | -30.9% (inactive)
32 | CCCNC(C)C(=O)Nc1ccccc1C (stereo not given) | -9.21% (inactive) and 30.8% (inactive)
33 | NC(N)=NCc1cccc(I)c1 | -18.3% (inactive)
34 | CC(=O)c1ccc(S(=O)(=O)NC(=O)NC2CCCCC2)cc1 | 3.35% (inactive) and -2.1% (inactive)
35 | C[C@]12CC[C@@H]3c4ccc(O)cc4C[C@@H](CCCCCCCCCS(=O)CCCC(F)(F)C(F)(F)F)[C@H]3[C@@H]1CC[C@@H]2O (stereo not given in full) | 5.86% (inactive) and -66.3% (inactive)
36 | OCC1O[C@H](O)C(Cl)C(O)C1O (stereo not given in full) | -8.54% (inactive)
37 | CCN1CCCC1CNC(=O)c1cc(S(N)(=O)=O)ccc1OC (stereo not given) | 8% (inactive) and -7.28% (inactive)
38 | Cc1ccc([N+](=O)[O-])cc1S(=O)(=O)N(C)C | -2.98% (inactive)
39 | CN1CCc2cc(Cl)c(O)cc2[C@@H](c2ccccc2)C1 | -19.2% (inactive)
40 | CC(=O)OCC1=C(C(=O)O)N2C(=O)[C@@H](NC(=O)Cc3cccs3)[C@H]2SC1 | 27.7% (inactive) and 1.09% (inactive)
